A short description of assay [1]: AP1 Signaling Pathway (AID 357).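 Note: ME-180 reporter cells stimulated with EGF at its EC50 level; % is set by controls: 0 for no effect and ±100 for the full control effect.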 The procedure, abridged:
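In this screen, ME-180 cells in Opti-MEM with 0.5% dialyzed FBS received EC50 EGF and compound titrations for 5 h. AP-1 reporter beta-lactamase was detected via CCF4 ratio, giving AC50 for positive and negative modulators.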

Assay [2] concerns the target Cytochrome P450 1A2 (Homo sapiens) (UniProt P05177). The assay is described as follows: p450-cyp1a2 (AID 410; calls by dose curve; note: potency is the fitted concentration of half-maximal effect;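 for activity change, negative = inhibition: -100% = full effect of reference inhibitor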). Summed up:
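20nM CYP1A2, 100uM Luciferin-ME (=Km), 100mM KPO4; cpd 10 min RT; +NADPH regen, 60 min RT; stop/detect 20 min; luminescence. Normalized to furafylline 57 uM = full inhibition.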

Assay [3] is described as follows: NFAT Signaling Pathway (AID 444).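 Note: carbachol stimulus at about its EC50 of 1 µM final; % is set by controls: 0 for no effect and ±100 for the full control effect.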 Particulars: Jurkat NFAT-bla M1, carbachol, beta-lactamase ratio, 5 h; at 17.2 µM (top of the series) unless noted. Summed up: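 Jurkat cells with NFAT-driven β-lactamase reporter and co-expressed M1 receptor, stimulated with carbachol (final 1 uM, ~EC50), compound titration, 5 h at 37 °C. CCF4 loaded 1 h at RT; 460/530 nm ratio gave %activity and AC50.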

Assay [4] can be described thus: Stat Signaling Pathway (AID 446).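 Note: ME-180 cervical cancer cells given 40 pM IL-6 alongside compound; SIE-controlled beta-lactamase reporter measured as 460/530 nm FRET emission ratio; % is set by controls: 0 for no effect and ±100 for the full control effect.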 The procedure, abridged: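 Compound effects on IL-6-induced STAT reporter activity were measured in ME-180 cells. After overnight culture, cells were co-treated with 40 pM IL-6 for 5 hrs before beta-lactamase substrate loading at room temperature.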
Assay [5] concerns the target Glucocorticoid receptor (Homo sapiens) (UniProt P04150). The assay is described as follows: GR-GFP Redistribution (AID 450;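 active = compounds whose dose series gives a full or clear partial fitted curve of increased nuclear translocation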; note: potency is the fitted concentration of half-maximal effect). Conditions: U2OS GR-GFP nuclear translocation, laser cytometry, 2 h.
The target is the same in assay [6]. Briefly: GR-EFC Redistribution (AID 451; calls by dose curve; note: potency is the fitted concentration of half-maximal effect). Conditions: CHO-K1 GR-EFC translocation, beta-gal luminescence, 2 h. Summed up: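 CHO-K1 cells expressing nuclear EA and GR-ED fragments of b-gal; compounds titrated up to 46 uM final, 2 h at 37 C. GR nuclear translocation read as complemented b-gal luminescence after 1 h RT detection.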
Assay [7] addresses 3',5'-cyclic-AMP phosphodiesterase 4B (Homo sapiens) (UniProt Q07343). Briefly: qHTS Assay for Inhibitors of PDE-IV (AID 607; active = well fitted activation curve with a large enough effect in the main read-out, with a control signal flat, not every such curve was filed as active; note: % of control where 0% means no effect). Summed up:
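ACTOne HEK293 cells carry a modified cAMP-gated CNG channel and express endogenous PDE4; plated 1000 cells/well, compounds up to 22.9 uM final. Membrane-potential dye fluorescence (ex 535/em 590) was read; parental cells received 10 uM forskolin + 100 uM RO 20-1724.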
For orientation: qHTS replaces the single test concentration by a dilution series.

Assay [8] is described as follows: qHTS Assay for Lipid Storage Modulators (AID 1519; calls by dose curve). Particulars: Drosophila S3 cells, BODIPY lipid droplet/cell ratio, laser cytometry, cells loaded with oleic acid. The procedure, abridged:
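Cells seeded at 5,000 per well were treated with compounds over a concentration series and loaded with oleic acid (400 uM, as added). Lipid droplet fluorescence (488 nm excitation, 500-530 nm channel) was read by laser-scanning cytometry and normalized to 20 uM Triacsin C.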

Assay [9] has as its target Mitogen-activated protein kinase 10 (Mus musculus) (UniProt Q61831). Briefly: JNK3 AlphaScreen Assay (AID 530).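 Note: kinase came from lysate of stimulated human HepG2 cells; signal reports phosphorylation of biotinylated GST-cJun 1-79 at Ser73 with 10 µM ATP; % is set by controls: 0 for no effect and ±100 for the full control effect.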 Summed up: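 HepG2 lysate (IL-1b/TNFa pre-activated) + biotin-GST-cJun 1-79 + anti-pSer73 cJun; cpd titration, 15 min RT; ATP 10 uM start; Tris pH 7.6, MgCl2, DTT, vanadate; beads in EDTA buffer; AlphaScreen.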
In general terms: In Alpha technology, singlet oxygen from a donor bead excites a nearby acceptor bead.

Assay [10] concerns the target Ubiquitin carboxyl-terminal hydrolase 1 (Homo sapiens) (UniProt O94782). Briefly: Inhibitors of USP1/UAF1: Pilot qHTS (AID 504865; active = well fitted inhibition curve with a large enough effect;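 note: rhodamine fluorescence freed from ubiquitin-rhodamine substrate followed over time; top concentration of the series differs between compounds; % is set by controls: 0 for no effect and ±100 for the full control effect; nearly all actives have a fitted effect of over 35% in size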). Summed up: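 Kinetic fluorescence assay: 1nM USP1/UAF1, 15 min compound preincubation, then 150nM Ub-Rho; 480/540 nm.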
[11] abbreviates: measured here: cell count channel max response.
Where [12] appears, read: measured here: lipid channel max response.

From PubChem BioAssay (NCATS) come the findings set out here.

Records with an inconclusive call do not appear. Activity calls are given as the source filed them. Unless noted, calls come from the whole dose curve; as a rule, active = well fitted curve in either direction with a large enough effect (not every such curve was filed as active); inconclusive = small, poorly fitted or top-dose-only effect, or another doubt; inactive = flat fitted curve, though single readings scatter.

Chain of Cytochrome P450 1A2 (Homo sapiens) (P05177 whole entry, looked up): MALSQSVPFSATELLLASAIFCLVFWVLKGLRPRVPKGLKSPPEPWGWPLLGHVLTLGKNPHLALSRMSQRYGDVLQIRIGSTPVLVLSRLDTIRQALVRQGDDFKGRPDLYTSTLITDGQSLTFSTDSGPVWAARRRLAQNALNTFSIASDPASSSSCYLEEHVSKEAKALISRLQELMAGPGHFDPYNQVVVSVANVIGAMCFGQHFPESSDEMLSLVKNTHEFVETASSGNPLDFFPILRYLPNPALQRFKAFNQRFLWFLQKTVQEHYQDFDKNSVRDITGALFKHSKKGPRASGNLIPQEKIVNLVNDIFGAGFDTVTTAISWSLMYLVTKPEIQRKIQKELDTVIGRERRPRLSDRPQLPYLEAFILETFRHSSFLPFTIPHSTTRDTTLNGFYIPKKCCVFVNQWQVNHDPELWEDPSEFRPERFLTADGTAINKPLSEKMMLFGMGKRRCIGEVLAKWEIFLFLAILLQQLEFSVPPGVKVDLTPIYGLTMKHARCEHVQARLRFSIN
Chain of Glucocorticoid receptor (Homo sapiens) (P04150 whole entry, looked up, the tested form may be a part): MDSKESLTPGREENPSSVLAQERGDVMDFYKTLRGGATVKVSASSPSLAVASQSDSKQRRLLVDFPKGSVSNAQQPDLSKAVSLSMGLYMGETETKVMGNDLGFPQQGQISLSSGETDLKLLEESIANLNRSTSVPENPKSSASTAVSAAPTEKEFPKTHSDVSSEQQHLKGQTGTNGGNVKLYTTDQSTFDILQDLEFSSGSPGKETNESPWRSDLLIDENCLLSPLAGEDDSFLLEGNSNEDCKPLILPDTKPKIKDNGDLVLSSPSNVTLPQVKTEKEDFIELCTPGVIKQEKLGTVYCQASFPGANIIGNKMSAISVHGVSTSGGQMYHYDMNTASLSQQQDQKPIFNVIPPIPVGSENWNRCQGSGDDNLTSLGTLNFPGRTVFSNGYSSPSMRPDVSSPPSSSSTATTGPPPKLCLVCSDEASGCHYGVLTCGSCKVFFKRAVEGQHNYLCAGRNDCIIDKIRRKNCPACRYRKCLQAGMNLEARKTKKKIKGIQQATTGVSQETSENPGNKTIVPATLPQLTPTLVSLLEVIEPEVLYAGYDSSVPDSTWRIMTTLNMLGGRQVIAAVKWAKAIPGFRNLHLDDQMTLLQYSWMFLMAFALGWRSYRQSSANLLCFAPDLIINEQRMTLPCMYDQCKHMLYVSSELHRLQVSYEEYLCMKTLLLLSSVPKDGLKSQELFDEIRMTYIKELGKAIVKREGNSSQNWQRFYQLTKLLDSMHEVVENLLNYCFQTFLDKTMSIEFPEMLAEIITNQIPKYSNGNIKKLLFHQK
Chain of Ubiquitin carboxyl-terminal hydrolase 1 (Homo sapiens) (O94782 whole entry, looked up): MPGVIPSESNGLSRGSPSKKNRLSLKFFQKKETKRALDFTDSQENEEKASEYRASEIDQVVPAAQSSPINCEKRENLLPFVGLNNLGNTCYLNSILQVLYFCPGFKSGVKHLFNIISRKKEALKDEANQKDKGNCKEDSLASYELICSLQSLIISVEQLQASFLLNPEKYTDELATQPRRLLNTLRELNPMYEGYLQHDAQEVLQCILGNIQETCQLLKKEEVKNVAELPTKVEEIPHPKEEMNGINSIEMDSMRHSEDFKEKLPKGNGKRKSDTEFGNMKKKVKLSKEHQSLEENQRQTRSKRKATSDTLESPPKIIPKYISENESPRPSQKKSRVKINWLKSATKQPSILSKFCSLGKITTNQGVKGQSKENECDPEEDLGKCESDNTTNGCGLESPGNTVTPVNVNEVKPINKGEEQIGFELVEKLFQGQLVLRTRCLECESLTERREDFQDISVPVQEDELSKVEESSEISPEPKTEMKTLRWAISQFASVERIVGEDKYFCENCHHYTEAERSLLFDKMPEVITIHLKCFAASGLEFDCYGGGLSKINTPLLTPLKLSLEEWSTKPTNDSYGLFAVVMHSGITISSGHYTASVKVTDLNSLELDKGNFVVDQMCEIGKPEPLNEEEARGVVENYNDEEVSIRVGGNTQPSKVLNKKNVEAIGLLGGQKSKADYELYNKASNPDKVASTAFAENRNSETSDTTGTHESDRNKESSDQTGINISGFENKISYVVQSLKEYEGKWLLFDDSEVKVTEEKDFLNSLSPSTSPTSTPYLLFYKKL
Chain of 3',5'-cyclic-AMP phosphodiesterase 4B (Homo sapiens) (Q07343 whole entry, looked up): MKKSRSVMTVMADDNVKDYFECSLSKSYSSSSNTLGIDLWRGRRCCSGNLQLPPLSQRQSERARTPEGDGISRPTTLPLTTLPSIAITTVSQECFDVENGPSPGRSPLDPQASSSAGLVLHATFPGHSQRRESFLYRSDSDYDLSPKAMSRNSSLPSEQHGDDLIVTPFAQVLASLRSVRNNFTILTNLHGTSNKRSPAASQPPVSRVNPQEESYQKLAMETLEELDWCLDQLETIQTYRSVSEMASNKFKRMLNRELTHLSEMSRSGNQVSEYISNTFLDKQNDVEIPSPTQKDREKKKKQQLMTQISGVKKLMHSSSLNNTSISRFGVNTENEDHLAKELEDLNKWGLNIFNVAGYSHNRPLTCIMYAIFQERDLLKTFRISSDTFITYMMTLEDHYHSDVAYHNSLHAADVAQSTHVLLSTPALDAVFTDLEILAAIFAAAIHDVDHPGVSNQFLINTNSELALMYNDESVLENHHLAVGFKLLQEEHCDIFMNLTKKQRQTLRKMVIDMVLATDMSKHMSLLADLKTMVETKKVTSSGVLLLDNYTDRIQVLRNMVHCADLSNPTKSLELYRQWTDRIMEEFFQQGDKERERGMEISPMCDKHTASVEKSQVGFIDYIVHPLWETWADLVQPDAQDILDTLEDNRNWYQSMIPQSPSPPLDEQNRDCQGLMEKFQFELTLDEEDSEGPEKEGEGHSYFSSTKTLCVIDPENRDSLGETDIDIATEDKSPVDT

As to `CO[C@H]1C=CO[C@]2(C)Oc3c(C)c(O)c4c(O)c(c5c(c4c3C2=O)NC2(CCN(CC(C)C)CC2)N=5)=NC(=O)C(C)=CC=C[C@@H](C)[C@@H](O)[C@@H](C)[C@@H](O)[C@@H](C)[C@@H](OC(C)=O)[C@@H]1C`, the result in assay [1], in assay [4] and in [7] was inactive. Further, the Potency entry in assay [2] is “inactive”. Further, the activity change, negative = inhibition in [3] was -15% (inactive); in assay [8] (at 25.7 µM (top of the series)) it was -0.285% (inactive). For the same compound, the Potency in assay [5] and in assay [6] was > 20.6 µM (inactive) in each case. Besides, the max response in assay [8] (setting [11]) is -3.75%; in [8] (setting [12]), -1.31%.
With `Cc1c(C)c2c(c(C)c1O)CC[C@@](C)(C(=O)O)O2`, the compound was classed as inactive in assay [1], in [4] and in assay [7]. Besides, the Potency is 20 µM (active) in assay [2], > 20.6 µM (inactive) in [5] and > 20.6 µM (inactive) in [6]. The activity change, negative = inhibition in assay [3] is 9.85% (inactive); in assay [8] (at 25.7 µM (top of the series)) it was 0.436% (inactive). Besides, the Potency result in assay [9] and in [10] was “inactive” each time. In addition, the figures for the max response in assay [8] (setting [11]) and in [8] (setting [12]) were -15.9% and -17.6%, respectively.
As to `CCC(=O)O[C@@]1(C(=O)CCl)[C@@H](C)C[C@@H]2[C@H]3CCC4=CC(=O)C=C[C@@]4(C)[C@]3(F)[C@@H](O)C[C@@]21C`, the outcome in assay [1], in assay [4] and in [7] was inactive. Further, the Potency result in assay [2] and in [9] was “inactive” each time. Also, the activity change, negative = inhibition is -1.76% (inactive) in assay [3] and -3.93% (inactive) in assay [8] (at 25.7 µM (top of the series)). Besides, the results for the Potency in assay [5] and in assay [6] were 0.000621 µM (active) and < 5.9e-06 µM (active), respectively. Besides, the results for the max response in assay [8] (setting [11]) and in [8] (setting [12]) were -18.1% and -15.8%, respectively.
Turning to `N#Cc1cccc(-c2cncnc2-n2ccnc2)c1`, the call in [1], in assay [4] and in [7] was inactive. Moreover, the Potency was 15.8 µM (active) in assay [2] and > 46 µM (inactive) in [6]. In addition, the activity change, negative = inhibition in assay [3] was -7.66% [at 7.69 µM] (inactive); in [8] (at 57.5 µM (top of the series)), 8.24% (inactive). Besides, the Potency entry in [9] and in [10] was “inactive” in each case. The max response in [8] (setting [11]) came out at 16.1%; in [8] (setting [12]), 24.6%.
In the case of `CN(C)/N=N\c1nc[nH]c1C(N)=O`, the outcome in assay [1], in assay [4] and in assay [7] was inactive. The Potency result in assay [2], in assay [9] and in assay [10] was “inactive” throughout. For the same compound, the figures for the activity change, negative = inhibition in [3] and in assay [8] (at 25.7 µM (top of the series)) were 3.5% (inactive) and 0.337% (inactive), respectively. In [6], the Potency is > 20.6 µM (inactive). Besides, the max response in assay [8] (setting [11]) was determined as 10.1%; in assay [8] (setting [12]), 7.48%.
With `CC(=O)N[C@H](CS)C(=O)O`, the compound was classed as inactive in [1], in assay [4] and in assay [7]. The Potency entry in assay [2], in [9] and in assay [10] was “inactive” each time. Moreover, the activity change, negative = inhibition in assay [3] was -2.14% [at 38 µM] (inactive); in assay [8] (at 57.5 µM (top of the series)), 4.08% (inactive). The Potency in [6] was > 46 µM (inactive). Moreover, the max response in [8] (setting [11]) is 2.82%; in assay [8] (setting [12]), 18.6%.
Turning to `CC(=O)CC(=O)[C@@]1(O)CC[C@@H]2[C@@H]3C=C(C)C4=CC(=O)CC[C@@H]4[C@H]3CC[C@]21C`, the compound was classed as inactive in [1], in assay [4] and in assay [7]. The Potency result in [2] and in assay [9] was “inactive” in each case. In addition, the activity change, negative = inhibition is -13.4% (inactive) in [3] and -4.61% (inactive) in assay [8] (at 25.7 µM (top of the series)). In [6], the Potency is > 20.6 µM (inactive). For the same compound, the max response in assay [8] (setting [11]) is -16.2%; in [8] (setting [12]) it was -21%.
For `C[C@@H]1O[C@H](O[C@@H]2[C@@H](Oc3cc(O)c4c(c3)O[C@H](c3ccc(O)cc3)CC4=O)O[C@@H](CO)[C@@H](O)[C@H]2O)[C@@H](O)[C@H](O)[C@@H]1O`, the call in assay [1], in [4] and in assay [7] was inactive. In addition, the Potency result in assay [2], in [9] and in assay [10] was “inactive” throughout. Besides, the figures for the activity change, negative = inhibition in assay [3] and in assay [8] (at 25.7 µM (top of the series)) were -5.97% (inactive) and -1.64% (inactive), respectively. Moreover, the Potency in assay [6] is > 20.6 µM (inactive). For the same compound, the max response in [8] (setting [11]) is -4.7%; in assay [8] (setting [12]) it was -6.11%.
